WT yeast gro inh = growth inhibition of WT yeast, mitochondrial fusion screen; 190,000 compounds, 2.1% hits; AID 1362; inhibition, % at 10 µM; mitochondrial fusion phenotypic screen, WT strain; in the data active = inhibition above about 58%; tested in S. cerevisiae
PHOSPHO1 block = inhibitors of human PHOSPHO1 phosphatase; Q8TCT1; recombinant PHOSPHO1, absorbance phosphatase assay; inhibition, % at 13.3 µM; 290,000 compounds, 1.1% hits; in the data active = inhibition above about 60%
Target sequence (Q8TCT1 whole entry, looked up): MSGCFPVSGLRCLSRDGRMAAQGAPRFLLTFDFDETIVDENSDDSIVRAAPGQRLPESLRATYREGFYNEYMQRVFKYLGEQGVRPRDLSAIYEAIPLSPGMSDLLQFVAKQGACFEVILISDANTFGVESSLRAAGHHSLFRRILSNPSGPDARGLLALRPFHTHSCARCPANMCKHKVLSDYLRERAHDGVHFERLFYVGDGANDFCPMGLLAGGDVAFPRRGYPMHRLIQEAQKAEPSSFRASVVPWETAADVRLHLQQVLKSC
Platelet DG rel = platelet dense granule release activity | human platelet-rich plasma, SFLLRN dense granule ATP release, luminescence | inhibition, %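 (compounds screened at 7.5 µM in platelet-rich plasma)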 | 300,000 compounds, 0.22% hits;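 active = mean replicate score, as percent of positive control, at or above 50; inconclusive = mean below 50 but at least one replicate at or above 50; inactive = mean and every replicate below 50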
SKKanGAS inh = SKKanGAS growth inhibition; S. pyogenes SKKanGAS, kanamycin growth, BacTiter-Glo, 6 h; inhibition, % at 7.5 µM; 300,000 compounds, 1.3% hits; AID 1662;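 active = mean replicate score, as percent of positive control median, at least 50; inconclusive = mean below 50 but one replicate at or above 50; inactive = mean and every replicate below 50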;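 note: strain carries kanamycin resistance gene driven by streptokinase promoter and grows in 40 µg/ml kanamycin; loss of luminescence reflects streptokinase promoter inhibition or plain growth inhibition; 0% = median of DMSO wells and 100% = positive control at its reference dose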
TPT1 inhibitor = blocks Candida albicans tRNA 2'-phosphotransferase | 300,000 compounds, 0.81% hits | inhibition, % at 5 µM | AID 1962 | recombinant caTPT1, FP RNA substrate dephosphorylation;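 active = inhibition above the mean of all tested compounds plus 3 SD, set per screening campaign, cut at about 24% in these data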;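 note: plate controls were DMSO alone for no effect and ferristatin control at 100 nM for full effect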
Rtt109 HAT inh = blocks Candida albicans Rtt109/Vps75 acetyltransferase activity. Q5AAJ8. AID 540336. 330,000 compounds, 0.16% hits. purified Rtt109/Vps75, ThioGlo CoA-SH fluorescence, 4 h. inhibition, % at 34.9 µM;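 active = inhibition of at least 50% in every replicate; inconclusive = best replicate reaches 50% inhibition but some replicates fall short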
Target sequence (Q5AAJ8 whole entry, looked up): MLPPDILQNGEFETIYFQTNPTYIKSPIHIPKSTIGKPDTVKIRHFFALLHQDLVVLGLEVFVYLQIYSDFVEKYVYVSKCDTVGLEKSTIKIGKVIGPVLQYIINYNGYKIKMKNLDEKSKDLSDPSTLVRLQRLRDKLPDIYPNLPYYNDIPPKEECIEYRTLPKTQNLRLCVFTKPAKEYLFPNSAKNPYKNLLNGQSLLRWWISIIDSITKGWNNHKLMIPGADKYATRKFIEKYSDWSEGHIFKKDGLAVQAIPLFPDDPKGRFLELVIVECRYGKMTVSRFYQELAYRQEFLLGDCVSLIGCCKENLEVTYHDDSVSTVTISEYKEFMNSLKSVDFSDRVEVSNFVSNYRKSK
* = called active by the depositor; ? = inconclusive; . = not tested or not shown. Rows were chosen to be rich in hits. Some 3.9% of all compounds tested hit in one or more screens of this group.

SMILES	WT yeast gro inh	PHOSPHO1 block	Platelet DG rel	SKKanGAS inh	TPT1 inhibitor	Rtt109 HAT inh
CCc1n[nH]c(=S)n1/N=C/c1ccc2c(c1)OCO2	14.7	102.6*	8.4	7.1	2.3	10.0
CCCCOC1(c2ccccc2)NC(=S)NN=C1c1ccccc1 (stereo not drawn)	5.2	71.3*	4.2	0.9	0.7	.
CN(C(=O)Cn1nc(C(=O)O)c2ccccc2c1=O)C1(C#N)CCCCC1	.	.	.	.	.	5.0
O=C(Nc1ccc(Cl)cc1)Nc1nc(-c2ccccc2O)cs1	.	-30.7	4.7	61.5*	0.7	3.0
O=S(=O)(c1ccc(SCc2cccc(Cl)c2)nc1)N1CCCC1	.	.	.	.	.	8.5
Cc1ccc(OC(=O)c2sc3ncn(C)c(=O)c3c2C)cc1	5.9	-33.8	4.3	77.9*	1.0	-1.4
Cc1cc(=O)n2nc(N3CCCC(C(=O)NCc4ccc(F)cc4)C3)sc2n1 (stereo not drawn)	.	54.7	1.8	-0.9	-3.2	5.2
CC1CC(=O)Nc2ccccc2N1C(=O)CSc1nnnn1C (stereo not drawn)	.	.	.	.	.	-11.3
CC[n+]1c(C)sc2c(C)cc(C)cc21	4.8	25.5	.	-0.6	-1.1	114.1*
FC(F)(F)c1cccc(CNC2c3ccccc3-c3ccccc32)c1	.	38.1	-3.1	74.9*	0.7	-4.1
COc1ccccc1C(=O)NNC(=O)C(=O)Nc1ccc(C)c(Cl)c1	.	35.0	-1.3	98.1*	-3.6	-8.6
COc1ccc(C(=O)OCC(=O)NCC2CCCCC2)c(OC)c1	.	.	.	.	.	2.5
FC(F)(F)c1ccccc1-n1c(-c2cnccn2)n[nH]c1=S	.	74.5*	-7.5	2.1	-0.5	4.0
Cc1ccc(-n2c(N)c(-c3nc4ccccc4n3C)sc2=S)cc1	-1.6	69.2*	14.5	50.3*	-0.5	5.7
O=C(COc1ccc(Br)cc1Br)NC(=S)N1CCCc2ccccc21	11.0	82.7*	-0.2	9.0	-3.4	2.1
Cc1cc(Cl)ccc1OCC(=O)N1CC(C)CC(C)C1 (stereo not drawn)	-5.4	-12.8	6.1	-0.3	2.5	3.4
Cc1cccc(C)c1NC(=O)CN(C)C(=O)[C@H](C)NC(=O)c1ccco1	.	.	.	.	.	-0.5
CCC(CC)c1nn2c(N)c(/C=C3\C(C)=Nc4ccccc43)c(=O)nc2s1	.	41.5	-7.9	62.4*	15.6	.
COc1ccc(NC(=O)CN(C)C(=O)c2cn(-c3ccccc3)nc2-c2ccc(Cl)cc2)cc1	.	.	-3.4	21.7	0.1	21.5
Cc1ccc(C(C(=O)NCC2CCCO2)N(Cc2ccccc2)C(=O)c2ccc(-c3ccccc3)[nH]2)o1 (stereo not drawn)	68.5*	-6.0	-2.7	21.5	-3.4	-1.4
Clc1ccc(-c2csc(N3CCc4ccccc4C3)n2)cc1	33.6	32.7	11.4	55.6*	0.0	-6.0
CC(=O)c1ccc(-n2c(-c3cc(-c4ccsc4)n[nH]3)n[nH]c2=S)cc1	1.7	64.7*	1.4	16.4	-0.9	4.3
CN(C)c1ccc(C(=O)/C=C/c2cccnc2)cc1	.	-37.6	-2.6	-6.4	2.9	-1.8
Cc1ccc(NC(=O)CSc2nnc(-c3ccco3)c(-c3ccco3)n2)cc1	0.8	60.2*	1.6	5.9	-2.3	16.1
CC1(CCc2ccccc2)NC(=S)N(c2ccc(Cl)cc2)N1 (stereo not drawn)	58.9*	32.1	-4.5	0.4	-2.0	8.3
SMILES	WT yeast gro inh	PHOSPHO1 block	Platelet DG rel	SKKanGAS inh	TPT1 inhibitor	Rtt109 HAT inh
COc1cccc(OC)c1C(=O)Nc1ccc2c(c1)N(S(=O)(=O)c1cccs1)CCC2	.	-5.0	-9.0	-7.5	-0.2	-2.5
COc1ccc(OC)c(NC(=O)C(CCSC)NS(=O)(=O)c2cccs2)c1 (stereo not drawn)	.	4.1	9.8	-5.1	0.5	5.9
Cc1ccc(NC(=O)CN(C)CC(=O)N(CC(C)C)c2c(N)n(CC(C)C)c(=O)[nH]c2=O)c(C)c1	.	.	.	.	.	3.5
COc1cc2c(cc1O)CC[n+]1cc3c(OC)c(OC)ccc3cc1-2	-5.6	-3.8	-1.4	-0.1	-3.5	-9.9
CC(=O)c1c(C)[nH]c(C(=O)OCC(=O)Nc2ccc3c(c2)OCCO3)c1C	.	.	.	.	.	-8.7
O=C(COc1ccccc1)Nc1nc(-c2ccncc2)cs1	.	-32.5	-9.9	11.7	-0.1	13.9
CC1CCN(c2nc(Cl)nc(Nc3ccc([N+](=O)[O-])cc3)n2)CC1	78.2*	4.7	-3.6	2.5	-2.9	2.4
CCc1ccc(/C=C/c2c([N+](=O)[O-])c(=O)n(C)c(=O)n2C)cc1	.	39.4	-8.3	49.9*	-4.6	11.1
Cc1cc(N/N=C/c2ccc(O)cc2O)nc(-c2ccccc2O)n1	10.8	6.7	-8.1	13.7	2.5	-3.3
CCCCC(=O)NC(=S)Nc1ccccc1N1CCCCC1	65.4*	-4.0	2.3	3.5	-2.0	-1.3
COc1cccc(/C=N/NC(N)=S)c1OCc1ccccc1Cl	-5.3	-1.5	-0.3	-0.7	0.7	.
C/C(N)=C(/C#N)C(=O)COC(=O)c1cccc2ccccc12	-8.8	-10.5	3.2	-13.8	-3.5	25.2
O=C1C(NS(=O)(=O)c2cccs2)=C(N2CCN(c3ccccc3)CC2)C(=O)c2ccccc21	49.2	76.1*	-0.3	30.2	-6.5	1.3
CN(C)c1ccc(O)c2c1CC1CC3[C@@H](N(C)C)C(=O)C(C(N)=O)=C(O)[C@]3(O)C(=O)C1=C2O (stereo partly drawn)	60.2*	18.2	1.6	105.6*	-1.2	15.4
CCOC(=O)c1cccc(C2=CC(=O)C[C@H](c3ccc(OC)cc3)C2)c1	.	.	.	.	.	4.3
COc1ccc(C(=O)N(C)Cc2ccccn2)cc1OC1CCN(C(C)C)CC1	.	-15.8	8.1	3.7	-1.5	1.5
Cc1ccc(-n2nc3c(c2NC(=O)CC(C)C)CS(=O)C3)cc1 (stereo not drawn)	.	25.4	-25.0	0.0	-0.4	-12.4
CCOC(=O)C1CCN(S(=O)(=O)c2cccc(-c3cn4cccc(C)c4n3)c2)CC1	38.4	-46.9	.	.	0.0	12.4
CC(=NO)c1ccc2c(c1)Cc1cc([N+](=O)[O-])ccc1-2	.	.	.	.	.	-8.6
Cc1ccc(-c2nnc(N3CCC(C)CC3)c3ccccc23)cc1C	82.2*	26.7	2.9	37.4	-0.6	8.3
CCN(CC1COc2ccccc2O1)C(=S)NC1CC2CCC1C2 (stereo not drawn)	67.2*	24.7	-1.1	16.3	5.5	-0.7
Cc1cc(Cl)ccc1OC(C)C(=O)Nc1ccccc1N1CCOCC1 (stereo not drawn)	72.8*	7.1	1.7	-2.4	-3.2	-17.1
O=C(COC(=O)c1ccccc1[N+](=O)[O-])c1ccc(C2CCCCC2)cc1	59.7*	39.7	3.0	2.3	-1.6	2.0
CCCCNC(=O)Cn1c(=O)c2c(ncn2CCC(C)C)n(Cc2ccccc2)c1=O	.	32.3	-4.2	3.0	-4.1	-4.8
CSc1c(SCc2ccccc2)cnn(-c2ccccc2)c1=O	8.2	-17.2	1.4	6.6	-4.5	58.1*
CCOc1ccc(Cl)cc1S(=O)(=O)n1cnc2cc(C)c(C)cc21	17.1	18.2	10.7	51.5*	-0.7	0.3
CCOC(=O)C1=CN(Cc2ccco2)S(=O)(=O)N(CC)C1c1cccc(OC)c1 (stereo not drawn)	.	.	.	.	.	-3.4
COc1cccc(NC(=O)CSc2nc3c(sc4ccccc43)c(=O)n2CCN(C)C)c1	20.9	-19.6	3.8	20.9	0.5	142.0*
Cc1cccc(N2CCN(C(=S)NCCc3ccccc3)CC2)c1C	7.9	-6.9	4.7	15.5	-0.7	-1.1
